Data taken from PubChem BioAssay (NCATS).
Where “and” joins values, the source holds several entries; their conditions need not be identical. Equal values may be shown once. Inconclusive results are not listed. Where a structure was tested more than once in an assay, its records may differ in their call. Calls of active or inactive are those of the source. Calls come from the whole dose curve; as a rule, active = well fitted curve in the direction sought with a large enough effect; inconclusive = small, poorly fitted or top-dose-only effect, or another doubt; inactive = no such curve, though single readings can be large; an effect the other way counts as inactive or inconclusive.

Tests used:
CRL-7250 = normal cell line; experiment: Cytotoxic Profiling of Annotated Libraries Using Quantitative High-Throughput Screening (AID 1296008); settings: Five cell lines viability, CellTiter-Glo ATP luminescence, 48-72 h; max response: hits give low values; note: nearly all actives have a fitted effect of over 60% in size; note: potency is the fitted concentration of half-maximal effect; for max response: % is set by controls: 0 for no effect and ±100 for the full control effect
Method in brief: (§1)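 Cells exposed to compounds for 48 or 72 hr at 37 degrees Celsius. Viability read as ATP-coupled luminescence with CellTiter-Glo after 10 min at room temperature.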

HEK293 = experiment: as above; settings: Five cell lines viability, CellTiter-Glo ATP luminescence, 48-72 h; max response: hits give low values
Method in brief: as §1

HaCat [1] = experiment: as above; settings: Five cell lines viability, CellTiter-Glo ATP luminescence, 48-72 h; max response: hits give low values
Method in brief: as §1

MCC-26 = experiment: qHTS assay to identify novel small-molecules to repurpose for Merkel cell carcinoma treatment (AID 1296009); settings: MCC and control cell lines, CellTiter-Glo viability, 72 h; series mostly up to 46 µM; note: nearly all actives have a fitted effect of over 60% in size; note: potency is the fitted concentration of half-maximal effect
Method in brief: (§2)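 Cells were incubated with compound for 72 hr at 37 degree celsius before CellTiter-Glo addition. Luminescence was normalized with no-cell wells as full cytotoxicity and DMSO as baseline.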

MKL-1 = experiment: as above; settings: MCC and control cell lines, CellTiter-Glo viability, 72 h; series mostly up to 46 µM
Method in brief: as §2

UISO = experiment: as above; settings: MCC and control cell lines, CellTiter-Glo viability, 72 h; series mostly up to 46 µM
Method in brief: as §2

WaGa = experiment: as above; settings: MCC and control cell lines, CellTiter-Glo viability, 72 h; series mostly up to 46 µM
Method in brief: as §2

C33A = experiment: Primary qHTS to identify gynecologic anti-cancer compounds using libraries of approved drugs and bioactive compounds (AID 1345084); settings: Gynecologic cancer cell panel viability, ATPlite luminescence, 48 h; series mostly up to 57.5 µM; note: % is set by controls: 0 for no effect and ±100 for the full control effect; nearly all actives have a fitted effect of over 55% in size
Method in brief: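 Five-concentration response, 48 h; readout is ATP-driven luciferase luminescence.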

KB-3-1 = experiment: Cytotoxic Profiling of Annotated Libraries Using Quantitative High-Throughput Screening (AID 1296008); settings: Five cell lines viability, CellTiter-Glo ATP luminescence, 48-72 h; max response: hits give low values; note: nearly all actives have a fitted effect of over 60% in size; note: potency is the fitted concentration of half-maximal effect; for max response: % is set by controls: 0 for no effect and ±100 for the full control effect
Method in brief: as §1

NIH3T3 [2] = experiment: as above; settings: Five cell lines viability, CellTiter-Glo ATP luminescence, 48-72 h; max response: hits give low values
Method in brief: as §1

HACAT [3] = experiment: qHTS assay to identify novel small-molecules to repurpose for Merkel cell carcinoma treatment (AID 1296009); settings: MCC and control cell lines, CellTiter-Glo viability, 72 h; at 44.8 µM (top of the series) unless noted; note: nearly all actives have a fitted effect of over 60% in size; note: potency is the fitted concentration of half-maximal effect
Method in brief: as §2

HEK293T = experiment: as above; settings: MCC and control cell lines, CellTiter-Glo viability, 72 h; at 44.8 µM (top of the series) unless noted
Method in brief: as §2

MCC-13 = experiment: as above; settings: MCC and control cell lines, CellTiter-Glo viability, 72 h; series mostly up to 46 µM
Method in brief: as §2

MKL-2 = experiment: as above; settings: MCC and control cell lines, CellTiter-Glo viability, 72 h; series mostly up to 46 µM
Method in brief: as §2

NIH3T3 [4] = experiment: as above; settings: MCC and control cell lines, CellTiter-Glo viability, 72 h; at 44.8 µM (top of the series) unless noted
Method in brief: as §2

SC27B = experiment: qHTS profiling for inhibitors of Plasmodium falciparum proliferation (AID 504749); note: nearly all actives have a fitted effect of over 60% in size; note: potency is the fitted concentration of half-maximal effect; settings: P. falciparum in erythrocytes, SYBR Green DNA, 72 h; series mostly up to 28.7 µM
Method in brief: (§3)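 Readout was DNA-dye fluorescence from lysed cultures, ex 485/em 535 nm. Parasitized red cells had grown 72 h with compound; data scaled between 0.29 uM artemisinin and DMSO wells and corrected using vehicle-only plates.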

TAB109 = experiment: as above; settings: P. falciparum in erythrocytes, SYBR Green DNA, 72 h; series mostly up to 28.7 µM
Method in brief: as §3

TAB113 = experiment: as above; settings: P. falciparum in erythrocytes, SYBR Green DNA, 72 h; series mostly up to 28.7 µM
Method in brief: as §3

W2 = experiment: as above; settings: P. falciparum in erythrocytes, SYBR Green DNA, 72 h; series mostly up to 28.7 µM
Method in brief: as §3

TAB165 = experiment: as above; settings: P. falciparum in erythrocytes, SYBR Green DNA, 72 h; series mostly up to 28.7 µM
Method in brief: as §3

O=C(NOCC1CC1)c1ccc(F)c(F)c1Nc1ccc(I)cc1Cl
active: Potency (HEK293) 18.7 µM | Potency (HaCat [1]) 26.6 µM | Potency (MKL-1) 18.8 µM and 20.9 µM | Potency (UISO) 15 µM | Potency (WaGa) 15 µM
inactive: max response (CRL-7250) -12.6% | max response (HaCat [1]) -17.9% | Potency (MCC-26) | Potency (C33A)

Clc1ccc2c(N3CCN(CCCN4CCN(c5ccnc6cc(Cl)ccc56)CC4)CC3)ccnc2c1
inactive: max response (CRL-7250) -5.75% | outcome (HEK293) | outcome (HaCat [1]) | max response (KB-3-1) 3.7% | max response (NIH3T3 [2]) -5.21% | outcome (HACAT [3]) inactive [at 17.4 µM] | outcome (HEK293T) inactive [at 17.4 µM] | Potency (MCC-13) | Potency (MCC-26) | Potency (MKL-1) | Potency (MKL-2) | Potency (UISO) | Potency (WaGa)

Nc1nc(OCc2ccccc2)c2[nH]cnc2n1
inactive: max response (CRL-7250) 0.448% | outcome (HEK293) | outcome (HaCat [1]) | max response (KB-3-1) 5.98% | outcome (NIH3T3 [2]) | outcome (HACAT [3]) | outcome (HEK293T) | Potency (MCC-13) | Potency (MCC-26) | Potency (MKL-1) | Potency (MKL-2) | outcome (NIH3T3 [4]) | Potency (UISO) | Potency (WaGa)

Nc1ncn([C@H]2C[C@H](O)[C@@H](CO)O2)c(=O)n1
inactive: max response (CRL-7250) -5.93% and -8.36% | outcome (HaCat [1]) | max response (KB-3-1) 9.32% | outcome (KB-3-1) | max response (NIH3T3 [2]) -24.2% | outcome (HACAT [3]) | Potency (MCC-13) | Potency (MCC-26) | Potency (MKL-1) | Potency (MKL-2) | Potency (UISO) | Potency (WaGa) | Potency (C33A)
active: Potency (HEK293) 18.7 µM

COCCCOc1ccnc(CS(=O)c2nc3ccccc3[nH]2)c1C (centres undefined)
inactive: Potency (SC27B) | Potency (TAB109) | Potency (TAB113) | outcome (CRL-7250) | max response (HEK293) 1.81% | max response (HaCat [1]) -2% | outcome (HaCat [1]) inactive; activator | max response (NIH3T3 [2]) -12.1% and 2.17% | outcome (NIH3T3 [2]) | outcome (HACAT [3]) inactive; activator | Potency (MCC-13) | Potency (MCC-26) | Potency (MKL-1) | Potency (MKL-2) | outcome (NIH3T3 [4]) | Potency (UISO) | Potency (WaGa) | Potency (C33A)
active: Potency (W2) 1.07 µM

O=c1c(O)c(-c2cc(O)c(O)c(O)c2)oc2cc(O)cc(O)c12
inactive: max response (CRL-7250) 3.08% | max response (HEK293) -2.69% | outcome (HaCat [1]) | max response (KB-3-1) 2.62% | max response (NIH3T3 [2]) -26.9% | outcome (HACAT [3]) | Potency (MCC-13) | Potency (MCC-26) | Potency (MKL-1) | Potency (MKL-2) | Potency (UISO) | Potency (WaGa)

O=C(CCc1ccc(O)cc1)c1c(O)cc(O)cc1O
inactive: outcome (CRL-7250) | max response (HEK293) 0.264% | outcome (HaCat [1]) | outcome (KB-3-1) | outcome (NIH3T3 [2]) | outcome (HACAT [3]) | Potency (MCC-13) | Potency (MCC-26) | outcome (NIH3T3 [4])
active: Potency (MKL-1) 9.35 µM | Potency (MKL-2) 4.69 µM | Potency (WaGa) 5.9 µM

O=C(O)c1cccnc1Nc1cccc(C(F)(F)F)c1
inactive: Potency (SC27B) | Potency (TAB109) | Potency (TAB113) | Potency (TAB165) | Potency (W2) | max response (CRL-7250) -6.42% and -10.2% | max response (HEK293) -4.95% | max response (HaCat [1]) 1.64% | outcome (HaCat [1]) | max response (KB-3-1) 5.86% and -3.77% | max response (NIH3T3 [2]) -31.9% | outcome (NIH3T3 [2]) | outcome (HACAT [3]) | Potency (MCC-13) | Potency (MCC-26) | Potency (MKL-1) | Potency (MKL-2) | outcome (NIH3T3 [4]) | Potency (UISO) | Potency (WaGa) | Potency (C33A)

Nc1ccn([C@@H]2O[C@H](CO)[C@@H](O)C2O)c(=O)n1 (some centres undefined)
inactive: Potency (SC27B) | Potency (TAB109) | Potency (TAB113) | Potency (TAB165) | outcome (CRL-7250) | outcome (HEK293) | outcome (HaCat [1]) | max response (KB-3-1) 21.2% | outcome (KB-3-1) | outcome (NIH3T3 [2]) | outcome (HACAT [3]) | outcome (HEK293T) | Potency (MCC-13) | Potency (MCC-26) | Potency (MKL-1) | Potency (MKL-2) | outcome (NIH3T3 [4]) | Potency (UISO) | Potency (WaGa)

Cc1nc2n(c(=O)c1CCN1CCC(c3noc4cc(F)ccc34)CC1)CCCC2
inactive: Potency (SC27B) | Potency (TAB109) | Potency (TAB113) | Potency (TAB165) | max response (CRL-7250) 0.174% | max response (HEK293) -10.6% | max response (HaCat [1]) 2.05% and 3.62% | max response (KB-3-1) 0.624% and -4.98% | max response (NIH3T3 [2]) -4.59% and 2.76% | Potency (MCC-13) | Potency (MCC-26) | Potency (MKL-1) | Potency (MKL-2) | Potency (UISO) | Potency (WaGa)

C[Se]CCC(N)C(=O)O (centres undefined)
inactive: Potency (SC27B) | Potency (TAB109) | Potency (TAB113) | Potency (TAB165) | max response (CRL-7250) -3.1% | max response (HEK293) -11.1% | max response (HaCat [1]) -19.1% | max response (KB-3-1) -9.75% | outcome (NIH3T3 [2]) | Potency (MCC-13) | Potency (MCC-26) | Potency (MKL-1) | Potency (MKL-2) | outcome (NIH3T3 [4]) inactive [at 92 µM] | Potency (UISO) | Potency (WaGa)
